This passage reports slope difference, toxicity enhancement factor and viability results from PubChem BioAssay AID741 (SRMLSC, 2007).

The test can be described thus: reversers of MRP drug resistance, dose response, cell-based (AID 741). Particulars: MRP-overexpressing cells, viability with/without cytotoxic drug; slope difference: measured here: slope difference tox minus reversal, stronger effect = higher value; toxicity enhancement factor: stronger effect = higher value; viability: measured here: viability series, compound alone, at 10 µM, stronger effect = lower value.

Each structure is given as a SMILES string. Results filed as inconclusive are left out. Calls of active or inactive are those of the source. Cut-off read from the data, not from the text of the source: active = toxicity enhancement factor above about 0.054; inconclusive = between about 0.00067 and that limit; inactive = weaker than that.

Consider `O=C1CCCC2C3CCCN4CCCC(CN12)C34` (stereo unspecified), for which the slope difference was -0.494, the toxicity enhancement factor is -0.0048 (inactive) and the viability was found to be 94.7%.

Regarding `O[C@H]1[C@H](O)[C@@H](O)CN2CC[C@H](O)[C@H]12`, the slope difference is -0.39, the toxicity enhancement factor is -0.0036 (inactive) and the viability was 98.5%.

By viability is commonly meant a per cent measure of how many cells are alive, often set against a control.
